Source: PubChem BioAssay (EPA / NIEHS)
Records with an inconclusive call do not appear. Calls of active or inactive are those of the source. How the source made its calls: active means hit-call score of the fitted dose curve at least 0.9, where 1 is the maximum; inconclusive means response in the unintended direction; inactive means score below 0.9.

molecular target: Estrogen receptor (Homo sapiens) + Estrogen receptor beta (Homo sapiens) (UniProt P03372+Q92731); experiment: OT_ER_ERaERb_0480: Odyssey Thera (OT) 8-hour HEK293T Protein-Complementation Assay for Estrogen Receptor-alpha/-beta Heterodimer (AID 2283352)
Sequence (P03372 whole entry, looked up, the tested form may be a part): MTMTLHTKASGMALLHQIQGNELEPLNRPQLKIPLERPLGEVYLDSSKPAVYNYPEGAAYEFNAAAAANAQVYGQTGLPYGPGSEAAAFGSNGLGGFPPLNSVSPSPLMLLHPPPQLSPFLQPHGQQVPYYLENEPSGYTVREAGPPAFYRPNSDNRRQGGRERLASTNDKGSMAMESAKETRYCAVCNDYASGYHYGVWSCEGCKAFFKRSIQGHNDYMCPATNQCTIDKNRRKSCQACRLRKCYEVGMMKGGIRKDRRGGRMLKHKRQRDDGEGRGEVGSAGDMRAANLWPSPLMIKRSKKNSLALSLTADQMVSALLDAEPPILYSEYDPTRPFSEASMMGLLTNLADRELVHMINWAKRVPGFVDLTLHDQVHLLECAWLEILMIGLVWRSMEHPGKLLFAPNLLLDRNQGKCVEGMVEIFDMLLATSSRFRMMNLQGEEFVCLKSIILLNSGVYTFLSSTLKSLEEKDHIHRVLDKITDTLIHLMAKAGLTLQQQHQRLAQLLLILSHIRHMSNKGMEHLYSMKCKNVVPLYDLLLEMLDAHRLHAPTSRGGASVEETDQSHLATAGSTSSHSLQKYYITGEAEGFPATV
Sequence (Q92731 whole entry, looked up, the tested form may be a part): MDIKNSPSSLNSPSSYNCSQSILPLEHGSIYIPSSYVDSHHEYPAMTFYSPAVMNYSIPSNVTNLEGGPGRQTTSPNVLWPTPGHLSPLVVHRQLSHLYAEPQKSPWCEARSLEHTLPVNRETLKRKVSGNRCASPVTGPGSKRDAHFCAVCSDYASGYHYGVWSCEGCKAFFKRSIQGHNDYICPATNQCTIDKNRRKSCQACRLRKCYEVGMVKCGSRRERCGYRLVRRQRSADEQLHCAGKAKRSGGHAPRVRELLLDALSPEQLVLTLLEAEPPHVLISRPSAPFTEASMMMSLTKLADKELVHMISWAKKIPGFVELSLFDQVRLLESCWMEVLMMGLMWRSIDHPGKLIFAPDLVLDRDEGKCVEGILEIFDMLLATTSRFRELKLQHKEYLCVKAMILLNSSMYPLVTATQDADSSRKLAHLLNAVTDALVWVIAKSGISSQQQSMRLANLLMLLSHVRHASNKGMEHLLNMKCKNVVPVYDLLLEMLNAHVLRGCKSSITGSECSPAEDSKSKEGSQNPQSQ
Procedure: OT_ER_ERaERb_0480 is a cell-based assay that uses HEK293T, a human kidney cell line, with measurements taken at 8 hours after chemical dosing in a 384-well plate.OT_ER_ERaERb_0480 is one of one assay component(s) measured or calculated from the OT_ER_ERaERb_0480 assay. It is designed to make measurements of protein fragment complementation, a form of binding reporter, as detected with fluorescence intensity signals by Protein-fragment Complementation technology.Data from the assay component OT_ER_ERaERb_0480 was analyzed into 1 assay endpoint. This assay endpoint, OT_ER_ERaERb_0480, was analyzed in the positive analysis fitting direction relative to DMSO as the negative control and baseline of activity. Using a type of binding reporter, measures of receptor for gain-of-signal activity can be used to understand the binding at the pathway-level as they relate to the gene ESR1 and ESR2. Furthermore, this assay endpoint can be referred to as a primary readout, because the performed assay has only produced 1 assay endpoint. To generalize the intended target to other relatable targets, this assay endpoint is annotated to the nuclear receptor intended target family, where the subfamily is steroidal.
Protein-fragment complementation assay, or PCA, is a method for the identification and quantification of protein-protein interactions. In the PCA, the proteins of interest ("bait" and "prey") are each covalently linked to fragments of a third protein (e.g. DHFR, which acts as a "reporter"). Interaction between the bait and the prey proteins brings the fragments of the reporter protein in close proximity to allow them to form a functional reporter protein whose activity can be measured. […] Fluorescent signal in the basal state of the assay is very low and is primarily punctuate and cytoplasmic. Modulation of this assay is quantified as an increase in mean fluorescence intensity in the nucleus (for agonists) or in the nucleus and cytoplasm (antagonists) relative to vehicle controls, and can be quantified on a high content imaging device or a laser scanning cytometer. The latter instrument is favored for this assay because of the rapid mode of data acquisition, the ability to acquire data from the entire cell population in a well (as opposed to a fraction of the well on the high content devices) and the larger dynamic range typically achieved with this instrument. To assess sensitivity of the ER alpha/ER beta LBD assay to ligand, cells were treated with the ER agonist 17- beta-estradiol (E2) in 10-point concentration- response format for 8 hours and monitored response on a laser scanning plate cytometer (Acumen eX3; TTP Lab Tech).

Row | SMILES | AC50 | outcome
1 | CCCCCCCCCc1ccc(OCCO)cc1 | 4.81 µM (active) | –
2 | CCc1cc(Cc2cc(CC)c(N)c(CC)c2)cc(CC)c1N | – | inactive
3 | OCC1CCCO1 (stereo not drawn) | – | inactive
4 | Cc1ccc(O)c(-n2nc3ccccc3n2)c1 | – | inactive
5 | CCCCC(CC)COC(=O)c1ccc(N(C)C)cc1 (stereo not drawn) | – | inactive
6 | CCCCCCCC/C=C\CCCCCCCC(=O)N(C)CC(=O)O | – | inactive
7 | F[Si-2](F)(F)(F)(F)F | – | inactive
8 | CCCCCCCC/C=C\CCCCCCCC(=O)OCC(O)CO (stereo not drawn) | – | inactive
9 | COCCOCCC[Si](C)(O[Si](C)(C)C)O[Si](C)(C)C | 50 µM (active) | –
10 | CCN=c1cc2oc3cc(NCC)c(C)cc3c(-c3ccccc3C(=O)OCC)c-2cc1C | 71.3 µM (active) | –
11 | CC(C)(C)c1cc(Cc2cc(C(C)(C)C)c(O)c(C(C)(C)C)c2)cc(C(C)(C)C)c1O | – | inactive
12 | CCOC(OCC)OCC | – | inactive
13 | CCN=C1C=CC(=C(c2ccc(N(CC)CC)cc2)c2ccc(N(CC)CC)cc2)c2ccccc21 | – | inactive
